Hit rate of the full screen: of about 390,000 compounds, about 35 (0.009%) were called active. Roughly 6% stayed inconclusive and do not appear here. Calls follow the shape of the dose curve; as a rule, active = well fitted inhibition curve with a large enough effect in the polarisation, with a control signal flat (not every such curve was filed as active); inconclusive = small, poorly fitted or top-dose-only effect, or effect the other way, or a change in a side signal; inactive = no such curve, though single readings can be large or run the other way; the % refers to the polarisation. For the sample, actives were picked, then their nearest neighbours and some compounds at random.

Sequence of Peptidyl-prolyl cis-trans isomerase NIMA-interacting 1 (Homo sapiens) (Q13526 whole entry, looked up): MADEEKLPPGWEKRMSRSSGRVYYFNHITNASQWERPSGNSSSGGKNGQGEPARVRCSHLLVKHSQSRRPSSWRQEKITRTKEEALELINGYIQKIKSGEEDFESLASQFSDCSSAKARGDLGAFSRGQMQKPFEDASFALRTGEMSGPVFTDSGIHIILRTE

The target of the assay is Peptidyl-prolyl cis-trans isomerase NIMA-interacting 1 (Homo sapiens) (UniProt Q13526). Briefly: qHTS Assay to Find Inhibitors of Pin1. The note with it: Pin1 FP peptide displacement, HiFluor488, 10 min; series mostly up to 115 µM. The source says:
NIH Molecular Libraries Probe Production Network [MLPCN]
NIH Chemical Genomics Center [NCGC]
The unique chemical properties of Pro allow for the adoption of two completely distinct amide bond conformations (cis and trans). Peptidyl-prolyl cis/trans isomerases (PPIases) are evolutionary conserved enzymes that catalyze cis/trans isomerization of peptidyl-prolyl peptide bonds. Distinct from all other PPIases such as cyclophilins and FK506-binding proteins (FKBPs), Pin1 binds a subset of phos.Ser/Thr-Pro-containing proteins using its protein-targeting WW domain and isomerizes only specific phos.Ser/Thr-Pro bonds, which cannot be effectively catalyzed by other known PPIases.
Pin1-catalyzed conformational regulation can control a spectrum of activities of many key regulators in diverse cellular processes such as cell growth, genotoxic and other stress responses, immune response, germ cell development, neuronal differentiation and survival. Pin1 has emerged as a novel molecular timer that modulates its multiple targets at various steps of a given cellular process to synergistically control the amplitude and duration of a cellular response or process. Importantly, Pin1 is tightly regulated by multiple levels and its deregulation has an important role in a growing number of pathological conditions, including cancer, Alzheimer's disease, aging, asthma and microbial infection, providing a potentially new therapeutic option.
The goal of this screen is to find small-molecule inhibitors of Pin1 using a fluorescence polarization competition assay. A HiFluor-488-labeled peptide binds to the active site of Pin1 and can be displaced by compounds. Compounds were screened as a concentration-titration series that ranged from 57 uM to 0.7 nM.
NCGC Assay Protocol Summary:
Pin1 (0.6 uM) was dispensed into black, solid 1536-well plates at 2 uL/well in 10 mM HEPES (pH 7.5), 10 mM NaCl, 0.01% Tween20, 1 mM DTT, and 1% glycerol. Then, 23 nL of compounds or DMSO were delivered to each well using a pin tool. Two uL of Pin1-1b-HiFluor488 peptide (10 mM HEPES (pH 7.5), 10 mM NaCl, 0.01% Tween20, 1 mM DTT, and 1% glycerol, 0.02 uM Pin1-1b-HiFluor488) was then dispensed, and plates were incubated at room temperature for 10 min. The plates were measured on a ViewLux plate reader for fluorescence polarization signal using a 480/20 nM nm excitation filter and 540/25 nM nm S and P emission filters with a 20 second exposure. The %Activity was determined from the corrected fluorescence polarization values. Unlabeled Pin1-1c peptide was used as a control (3.5 mM two-fold serial; 20 uM final concentration) along with a 1x (0.3 uM) and 0x (no-enzyme) Pin1 enzyme control to normalize %Activity of identified inhibitors; 0x enzyme values corresponded to 100%Activity (full inhibition), while 1x Pin1 enzyme values were used to normalize 0%Activity (no inhibition).
Concentration-response curves were fitted to the signals arising from the resulting fluorescence polarization. The concentration-effect curves were then classified based on curve quality (r2), response magnitude and degree of measured activity, and compounds were subsequently categorized based on their curve class.
Keywords: Peptidyl prolyl isomerase, Pin1, fluorescence polarization, MLSMR, MLPCN, NIH Roadmap, qHTS, NCGC
Background: In qHTS, concentration-response curves come from the screen itself.
For the compound `Cc1cc2c(cc3c(SCc4nc(-c5ccccc5)oc4C)nnc(C)n32)o1`, the activity, negative = inhibition result was “inactive”. The entry for `COc1cccc(NC(=O)c2ccc3nc(CCc4ccccc4)oc3c2)c1` is “inactive”; for `O=C(CNC(=O)c1ccc(Cl)cc1Cl)OC(C(=O)Nc1cc(C(F)(F)F)ccc1Cl)c1ccccc1` (stereo unspecified) it is “inactive”; for `COc1ccc(OCc2ccc(-c3nc(C#N)c(N4CCN(c5ccccc5)CC4)o3)o2)cc1` it is “inactive”. For `O=S(=O)(c1ccc2c(c1)OCCO2)N1CCN(S(=O)(=O)c2cc(F)ccc2F)CC1` the value was “inactive”; for `COc1cccc(C(=O)N(Cc2cccc(Cl)c2)Cc2ccco2)c1`, “inactive”; for `O=C1C(F)N([S+](=O)([O-])c2ccc3c(c2)OCCO3)CCN1[S+](=O)([O-])c1c(F)cccc1F` (stereo unspecified), “inactive”. For `COC(=O)c1ccccc1NC(=O)c1ccc(C#N)cc1` the value was “inactive”. For the compound `O=C(NC1CC(=O)N(c2ccc(F)cc2)C1)c1ccc(S(=O)(=O)N2CCCC2)cc1` (stereo unspecified), the activity, negative = inhibition result is “inactive”. On to `Cc1ccc(-c2nnc3c4ccccc4c(C)nn23)cc1NC(=O)c1cccc(Br)c1`, for which the activity, negative = inhibition entry was “inactive”. The entry for `COc1ccc(OC)c(NC(=O)C2CCN(S(=O)(=O)c3ccc(C)cc3)CC2)c1` is “inactive”; for `Cc1ccc(C)c(N2CCN(C(=O)C3CCC(CNS(=O)(=O)c4cccs4)CC3)CC2)c1` (stereo unspecified) it is “inactive”. For `Cc1noc(C)c1-c1ccc2ncnc(NCc3ccc4[nH]ccc4c3)c2c1`, the activity, negative = inhibition entry was “inactive”. On to `CCc1nnc(SCc2c(F)cccc2Cl)c2cc3sccc3n12`, for which the activity, negative = inhibition entry was “inactive”.

For `CCc1ccccc1NC(=O)c1ccc2nc(CCc3ccccc3)oc2c1`, the activity, negative = inhibition result was “inactive”. Regarding `Cc1ccc2[nH]c3c(=O)n(CC(=O)NC(C)C)ncc3c2c1`, the activity, negative = inhibition result was “inactive”. On to `CN(C)c1ccc(C(=O)NCC(=O)OC(C(=O)Nc2cc(C(F)(F)F)ccc2Cl)c2ccccc2)cc1` (stereo unspecified), for which the activity, negative = inhibition result was “inactive”. The entry for `COc1cc(F)c(S(=O)(=O)N2CCCN(S(=O)(=O)c3ccc(N)cc3)CC2)c(F)c1` is “inactive”; for `O=C(CN1c2ccccc2S(=O)(=O)c2ccccc21)Nc1cccc(C(F)(F)F)c1` it is “inactive”. For `CCOC(=O)C1CCN(C(=O)CSc2c3c(nc4ccc(Cl)cc24)CCCC3)CC1` the value was “inactive”; for `CCC(=O)N1CCc2cc(CNS(=O)(=O)c3ccc(Br)s3)ccc21`, “inactive”; for `O=C(COc1ccccc1)NCc1ccc2c(c1)CCN2C(=O)c1ccc(F)cc1`, “inactive”. On to `CCn1c(C)c(C)c2cc(C(=O)NCCc3cc(OC)ccc3OC)ccc21`, for which the activity, negative = inhibition entry is “inactive”. Turning to `O=C(NCc1ccccn1)[C@]1(C(F)(F)F)C[C@H](CCc2ccccc2)CCCO1`, the activity, negative = inhibition entry is “inactive”. For `C=C1CCN(Cc2ccc(OC)cc2)S(=O)(=O)c2ccccc21` the value was “inactive”; for `N#Cc1nc(Nc2cccc(Cl)c2)nc(NC2CCCC2)n1`, “inactive”; for `COc1cccc(Cn2c(SCc3ccc(C(=O)N4CCC(C)CC4)cc3)nc3ccncc32)c1`, “inactive”. For `CC1CCCN(S(=O)(=O)c2ccc3[nH]c(=O)cc(C(=O)NCCc4ccc(Cl)cc4)c3c2)C1` (stereo unspecified) the value was “inactive”; for `Cc1ccc(-c2nc3ccccn3c2Nc2c(C)cccc2C)o1`, “inactive”.

Turning to `COc1ccc(CNC(=O)CSc2n[nH]c(-c3ccc(F)cc3)n2)cc1`, the activity, negative = inhibition entry was “inactive”. For `COc1ccc(-c2ccc(C3C4C=CCCC4(C)C(=O)N3Cc3ccccc3)c(F)c2)cc1OC` (stereo unspecified), the activity, negative = inhibition result was “inactive”. The entry for `Cc1ccc(CNC(=O)CSc2c(C)cnc3c2c(=O)n(C)c(=O)n3C)cc1` is “inactive”; for `COc1ccc(N2CCN(S(=O)(=O)CCNC(=O)C(c3ccccc3)c3ccccc3)CC2)cc1` it is “inactive”; for `O=[S+]([O-])(c1ccc2c(c1)OCCO2)N1CCN([S+](=O)([O-])c2c(Cl)cc(Cl)cc2Br)CC1` it is “inactive”. With `CCc1ccc(CNC(=O)C2CCN(c3nn4cc(-c5ccc(F)cc5)nc4s3)CC2)cc1`, the activity, negative = inhibition entry was “inactive”.

For the compound `COc1cc(OC)c2c(C)cc(=O)oc2c1C(CCN1CCCCC1)c1ccc(N(C)C)cc1` (stereo unspecified), the activity, negative = inhibition result is “inactive”.

`O=[S+]([O-])(c1ccc(OC(F)(F)F)cc1)N1CCN([S+](=O)([O-])c2ccc3c(c2)OCCO3)CC1`: the activity, negative = inhibition result is “inactive”.

As to `COc1ccc(NC(=O)CCc2nnc3n(CC(C)C)c(=O)c4ccccc4n23)cc1OC`, the activity, negative = inhibition result was “inactive”. For `O=C(c1ccc2c(c1)N(Cc1ccccc1)C(=O)c1ccccc1S2(=O)=O)N1CCC(Cc2ccccc2)CC1` the value was “inactive”; for `Cc1ccc(C(=O)NC2CCN(C#N)CC2)cc1`, “inactive”. The entry for `NC(=O)C1CCN(c2cc(-c3ccc4c(c3)OCCCO4)ncn2)CC1` is “inactive”; for `COc1ccc(CNC(=O)c2ccc3c(c2)nc2n3CCOC2)c(OC)c1` it is “inactive”.

`CCCN1CCC(=O)N(C(CSc2ccc(C)cc2)Cc2ccccc2)CC1` (stereo unspecified): the activity, negative = inhibition result was “inactive”. The entry for `Cc1ccc(Cn2ncc3c4sc(C)cc4n(C)c3c2=O)c(C)c1` is “inactive”.

As for `Cc1ccccc1CN1CCC(CNC(=O)c2cc3ccc4cccnc4c3[nH]2)CC1`, the activity, negative = inhibition result is “inactive”. For `O=C1CCc2cc(S(=O)(=O)Nc3cccc(Oc4ccccc4)c3)ccc2N1`, the activity, negative = inhibition result was “inactive”. For `O=C(CSc1nc(-c2cccc(F)c2)[nH]c1-c1ccccc1)Nc1ccc2c(c1)OCO2` the value was “inactive”; for `CCCN1CCC(=O)N(C(CSc2ccc(OC)cc2)Cc2ccccc2)CC1` (stereo unspecified), “inactive”; for `CN1C(=O)c2ccccc2Sc2ccc(NC(=O)Cc3ccc(Cl)cc3)cc21`, “inactive”. The entry for `Cc1ccc(NC(=O)c2cc3cc(C)ccc3n2C)cc1` is “inactive”. In the case of `O=C(CNC(=O)c1ccc(Cl)c(C(F)(F)F)c1)OC(C(=O)Nc1cc(C(F)(F)F)ccc1Cl)c1ccccc1` (stereo unspecified), the activity, negative = inhibition entry was “inactive”.

In the case of `CN(Cc1cncn1C)c1ncnc2ccc(-c3ccc4c(c3)OCO4)cc12`, the activity, negative = inhibition result was “inactive”. The entry for `CCc1cc2c(cc3c(=O)n(CC(=O)N4CCN(c5cc(Cl)ccc5C)CC4)ncn32)s1` is “inactive”. On to `CC1CCCCN1S(=O)(=O)c1ccc(F)c(C(=O)Nc2ccccc2C(F)(F)F)c1` (stereo unspecified), for which the activity, negative = inhibition entry is “inactive”. For `COc1cc(OC)cc(C(=O)Nc2cc3nn(-c4ccccc4)nc3cc2Cl)c1` the value was “inactive”; for `Cc1ccccc1CNC(=O)C(=O)NCC(c1cccs1)S(=O)(=O)c1cccs1` (stereo unspecified), “inactive”. For `Oc1ccc(/C=C/c2c(F)cccc2F)c2cccnc12` the value was “inactive”; for `Cc1ccc(-c2nc3ccccn3c2Nc2ccc(F)cc2)o1`, “inactive”.

For `CCc1ccccc1NC(=O)N1CCC2(CC1)Oc1ccccc1C(=O)N2Cc1ccccc1F`, the activity, negative = inhibition result is “inactive”. The entry for `CC1CCC2(CC1)N=C(c1ccccc1)C(=O)N2CC(=O)Nc1ccc(F)c(Cl)c1` (stereo unspecified) is “inactive”; for `COc1ccc(C2Nc3ccccc3C(=O)N2Cc2ccc(CNC(=O)CO)cc2)cc1COc1ccc(NC(C)=O)cc1` (stereo unspecified) it is “inactive”.

The record behind these values is PubChem BioAssay AID504891 (National Center for Advancing Translational Sciences (NCATS), 2011).
